From PubChem
Pf growth 48h: P. falciparum growth inhibition at 48 hours (one generation); P. falciparum luciferase growth in erythrocytes, 48 h; Potency, µM (doses to about 28.7 µM), for the others: at the top dose activity change, negative = inhibition, hits mostly inhibitors; 310,000 compounds, 5.9% hits; AID 504832; further: potency means the concentration at half of the fitted maximal effect; on the % scale 0 is the no-effect control and ±100 the full control effect
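Compounds are pin-transferred into medium, infected erythrocytes (2% hematocrit, 0.1% parasitemia final) are added, and plates sit one parasite generation at 37 C in 5% CO2. Detection reagent is then added and luminescence measured.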
SARS PLP yeast: SARS-CoV PLP inhibition in yeast. S. cerevisiae expressing SARS-CoV PLpro, growth rescue. Potency, µM (top dose mostly 32.9 µM), for inactives: at the top dose activity, positive = growth rescue, usual class: activators. 330,000 compounds, 0.19% hits. AID 485353; calls by dose curve; further: potency means the concentration at half of the fitted maximal effect; 0% is about no effect; nearly all actives have a fitted effect of over 55% in size
NS1 inh: inhibitors of influenza NS1 protein function; Potency, µM (titrated, usually from 46.1 µM), without a hit: top-dose activity, positive = more growth; 270,000 compounds, 0.4% hits; calls by dose curve; further: potency means the concentration at half of the fitted maximal effect; actives are rising curves; nearly all actives have a fitted effect of over 50% in size
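Read-out: OD600 growth recovery of NS1-expressing budding yeast. Cells grown overnight at 30C in -URA glucose medium, washed, resuspended and diluted 1:100 in 2% galactose assay medium, pH 6.0. Same strain lacking NS1 served as positive control.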
Shiga toxin inh: inhibitors of Shiga toxin in Vero cells | Vero cells, Shiga toxin protein synthesis inhibition reporter | inhibition, % at 38.7 µM | 290,000 compounds, 9.2% hits | AID 2315; in the data active means inhibition mostly above about 28%, no sharp cut-off; inactive means mostly below about 43%; further: 0% is about no effect
Cycloheximide cs: counter-screen hit for Shiga toxin inhibitors, cycloheximide | cell reporter, cycloheximide protein synthesis inhibition counterscreen | max response, % | 300,000 compounds, 12% hits; in the data active means max response mostly above about 13%, no sharp cut-off; inactive means mostly below about 14%; further: read at 38.3 µM for the half of the compounds with a filed dose; 0% is about no effect
Pf growth 96h: P. falciparum growth inhibition at 96 hour, primary screen for plastid delayed-death inhibitors | AID 504834 | P. falciparum luciferase reporter growth, 96 h | Potency, µM (top dose mostly 28.7 µM), inactives show at the highest dose activity change, negative = inhibition, most hits filed as inhibitors | 320,000 compounds, 6.9% hits; further: potency means the concentration at half of the fitted maximal effect; on the % scale 0 is the no-effect control and ±100 the full control effect
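Luminescence readout: decreased luciferase signal marks inhibited growth of reporter-expressing P. falciparum in infected red cells (2% hematocrit, 0.05% parasitemia final), exposed to compound two generations (96 h, 37 C, 5% CO2).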
* hit, by the source's call; ? = inconclusive; . = no result given; + = active, no number; [ ] = another dose, or the depositor's remark. Most compounds without a hit are left out; they make up all but 21% or so of the library. Unless noted, the call rests on the fitted dose curve; in most records, active means well fitted inhibition curve with a large enough effect; inconclusive means small, poorly fitted or top-dose-only effect, or another doubt; inactive means no such curve, though single readings can be large or run the other way.

SMILES | Pf growth 48h | SARS PLP yeast | NS1 inh | Shiga toxin inh | Cycloheximide cs | Pf growth 96h
COc1cc(/C=C/C(=O)OCC(=O)c2ccc[nH]2)cc(OC)c1OC | . | -1.5% | . | . | . | .
NC(=O)c1ccccc1NC(=O)c1cc(S(=O)(=O)N2CCCCC2)ccc1N1CCOCC1 | 13.1µM* | -10.5% | . | . | . | 6.57µM*
Cc1ccc(CNc2ccc(O)cc2)cc1 | ? | -13.5% | -13.4% | 43.3 | 23.7 | .
Cc1ccc(C2(c3noc(CN4C[C@@H](C)O[C@@H](C)C4)n3)CCCC2)cc1 | 11.7µM* | -0.6% | -1.4% | -5.3 | -2.9 | 11.7µM*
Cc1cnc(C(=O)OCC(=O)Nc2ccc(C)c(S(=O)(=O)N3CCCCC3)c2)cn1 | -73.3% | 4.5% | -4.6% | -4.4 | -5.2 | ?
O=C(O)CC(C(=O)Nc1ccc(F)cc1)C1CCCO1 (configuration not stated) | 3.8% | -2.3% | 2.4% | -1.9 | -2.2 | 27.0%
CC(NCc1ccccc1O)C12CC3CC(CC(C3)C1)C2 (configuration not stated) | 0.0657µM* | 0.2% | -8.4% | 0.7 | -3.0 | 0.104µM*
O=C(CCn1cnnn1)N1CCCC(Nc2ccc(F)cc2)C1 (configuration not stated) | -17.3% | 2.1% | -6.7% | 6.9 | 6.4 | -6.4%
NC(CC(=O)O)c1ccc(Br)cc1 (configuration not stated) | 3.0% | -3.9% | 8.7% | -9.1 | -4.1 | 9.28µM*
c1ccc2[nH]c(N3CCOCC3)nc2c1 | 13.6% | 44.3% | -1.4% | 6.5 | -1.0 | -11.9%
COc1ccc(C(CNC(=O)c2cccc(S(=O)(=O)N3CCCC3)c2)N2CCCC2)cc1 (configuration not stated) | ? | 6.1% | . | . | . | ?
C=C(C)CN(CC)C(=O)c1ccc(OC2CCN(S(=O)(=O)N(C)C)CC2)cc1 | 0.0% | -0.2% | 0.8% | 55.1* | 37.9* | 4.15µM*
COc1ccc(Cl)c2sc(NC(=O)C3=COCCO3)nc12 | 111.8% | 9.4% | . | . | . | 193.1%
Cc1ccc(S(=O)(=O)N(C)C)cc1NC(=O)CN1C(=O)NC(Cc2ccccc2)C1=O (configuration not stated) | 0.5% | 0.8% | . | . | . | ?
O=C(c1cc(-c2ccc(Br)cc2)on1)N1CCc2ccccc2C1 | 11.0% | 2.4% | 24.1% | 0.5 | 1.1 | 58.7%
COc1cc2cc(C#N)c(SCC(=O)N3CCOCC3)nc2cc1OC | 55.0% | -25.8% | -2.2% | -1.4 | 3.4 | ?
COc1ccc(C2=NS(=O)(=O)N(C)C(C(=O)N3CCC(C(N)=O)CC3)=C2)cc1 | 3.8% | -3.3% | -5.4% | 5.4 | -0.7 | 3.6%
CCc1cccc(C)c1NC(=S)NCCc1c(C)[nH]c2ccc(C)cc12 | ? | 27.7% | 27.6% | 35.0 | -1.1 | 14.7µM*
COc1ccc(C2c3ccc(O)cc3Oc3ncn4nc(-c5ccccn5)nc4c32)cc1OC (configuration not stated) | 10.4µM* | 5.4% | -5.6% | 14.8 | 5.5 | -3.5%
COc1ccc2c(c1)CCCC21NC(=O)N(CC(=O)NCc2cccs2)C1=O (configuration not stated) | . | -6.4% | . | . | . | .
Cc1cc(C(=O)Nc2ccc3nc(C)sc3c2)c2ccccc2n1 | -7.8% | -2.0% | 9.6% | 13.3 | -2.1 | -20.7%
CCN(CCN(C)C)C(=O)C1CCN(S(=O)(=O)c2c(C)noc2/C=C/c2ccccc2F)CC1 | 9.28µM* | -4.1% | -3.1% | -17.9 | -14.9 | -14.3%
COc1cccc(C(C(=O)NC2CCCC2)N(C(=O)c2ccco2)c2ccc(C(C)=O)cc2)c1OC (configuration not stated) | ? | -2.1% | -3.5% | 5.6 | 3.7 | -6.0%
COc1ccccc1N1CCN(C(=O)c2cc(-c3ccc(C)cc3)on2)CC1 | 14.5% | -12.4% | -72.9% | 54.9* | 19.1* | .
NC(=O)C1CCCN(C(=O)c2ccc(NC(=O)c3cccs3)cc2)C1 (configuration not stated) | -5.0% | -6.5% | . | . | . | ?
SMILES | Pf growth 48h | SARS PLP yeast | NS1 inh | Shiga toxin inh | Cycloheximide cs | Pf growth 96h
CCCCCOc1ccc(Cn2ccnc2)cc1[N+](=O)[O-] | ? | -16.7% | -25.2% | 63.9* | 12.7 | ?
COc1ccc2c(CC(=O)Nc3cccc(S(=O)(=O)N4CCOCC4)c3)coc2c1 | ? | -5.6% | 14.2% | -4.3 | -1.2 | 2.33µM*
O=C(NCc1cccs1)c1cc(-c2cccs2)on1 | 145.7% | 1.1% | -8.1% | 86.9* | 40.8* | 0.0%
Cc1cc(C)c2c(CC(=O)NC(C)C)coc2c1 | 0.0% | 1.0% | . | 6.8 | 5.4 | 149.4%
COCCN(C(=S)Nc1cccc(OC)c1)C1CCN(C(C)C)CC1 | 0.5% | -30.6% | -8.4% | -4.2 | -1.7 | 13.1µM*
COc1ccccc1CNS(=O)(=O)c1ccc(-c2cnc(C3CC3)o2)cc1 | 8.3% | -6.9% | 5.6% | -3.3 | -0.8 | ?
O=C(CSc1nc2ccccc2s1)Nc1ccc(Cl)c(S(=O)(=O)N2CCOCC2)c1 | ? | -23.0% | 18.7% | 14.3 | 10.2 | 4.65µM*
CN(C)S(=O)(=O)c1cccc(N=C2NN=C(c3ccccc3)CS2)c1 | 13.1µM* | 17.3% | 26.2% | 1.4 | 2.5 | 2.33µM*
COc1ccc(OC)c(NC(=O)c2cc(-c3cc(Cl)ccc3O)n[nH]2)c1 | 1.65µM* | -0.1% | 4.7% | 15.2 | -5.4 | 8.28µM*
Cc1cc(C)c2cc(CN(CCO)C(=O)Nc3ccc(F)cc3)c(=O)[nH]c2c1 | ? | 3.4% | -28.7% | -14.1 | 1.1 | ?
O=C(CSc1ncn(-c2ccccc2)n1)Nc1nccs1 | . | -2.5% | 1.1% | 34.7 | 5.0 | -0.2%
CN(c1ccccc1)S(=O)(=O)c1cccc(C(=O)Nc2ccc(N3CCOCC3)cc2)c1 | ? | -0.2% | . | . | . | ?
CC1(C(=O)Nc2nnc(C(C)(C)C)s2)Cc2ccccc2C(=O)O1 (configuration not stated) | -10.2% | 5.8% | 24.2% | 3.2 | -0.6 | ?
COc1cccc(Nc2nc(-c3ccc4c(c3)OCCO4)cs2)c1 | 92.8% | -8.9% | 6.8% | 103.3* | 53.4* | 418.1%
CN1CCN(S(=O)(=O)c2cccc(C(=O)Oc3ccccc3Cl)c2)CC1 | 1.9% | 4.2% | -11.6% | 1.7 | -1.1 | 38.3%
CCOc1ccccc1N1CC(C(=O)Nc2cc(Cl)ccc2C)CC1=O (configuration not stated) | 14.6% | 5.3% | 1.3% | 5.9 | -12.6 | 21.2%
O=C(CSc1nc2ccccc2s1)N1CCOCC1 | 43.6% | 1.9% | 5.8% | + | 28.7* | ?
COc1ccccc1CCNC(=O)C(=O)Nc1cc2c3c(c1)C(C)C(=O)N3CCC2 (configuration not stated) | 13.1µM* | -0.9% | . | . | . | ?
Cc1nonc1OCCNc1ccc([N+](=O)[O-])cc1[N+](=O)[O-] | 4.1% | 10.2% | 12.1% | -4.9 | -1.8 | 48.6%
Cc1cc(NC(=O)c2cc([N+](=O)[O-])cc([N+](=O)[O-])c2)no1 | ? | -0.3% | -1.2% | -10.8 | -2.1 | ?
CCN1CCN(c2cc(C)c3cc(NC(=O)c4ccc(C)c(C)c4)ccc3n2)CC1 | 2.08µM* | 0.0% | 2.7% | -7.6 | 0.4 | ?
COc1cc(-c2cc(N)n(S(=O)(=O)c3ccc(F)cc3)n2)cc(OC)c1OC | . | 2.2% | 6.1% | -7.5 | -4.1 | 22.2%
CC[n+]1c(/C=C2/C=C(C)CC(C)(C)C2)sc2ccc(OC)cc21 | 0.37µM* | -14.8% | -7.0% | 42.6 | 16.7 | 36.0%
Cc1ccc(C[n+]2cccc(-c3ccccc3)c2)c(C)c1 | 0.928µM* | 2.4% | -3.0% | -13.8 | -3.9 | 0.329µM*
CCOC(=O)CN(C(=O)CSc1nnc2c(n1)[nH]c1ccc(F)cc12)c1ccccc1 | 13.1µM* | 7.2% | 0.0% | 21.6 | -4.3 | 2.8%
CC(/C=C/c1ccccc1F)=N\NC(=O)c1ccccc1 | 54.7% | 0.3% | . | 159.8* | 55.2* | 0.0%
